According to PubChem BioAssay:
Several values for one entry are separate records, joined by “and”; a condition that tells them apart may be missing. Identical values can stand only once. Records with an inconclusive call do not appear. Activity calls are given as the source filed them.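 The calls were made as follows, unless noted: active = normalized viability below 100% at a tested concentration; inactive = the rest.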

How the values were obtained:
[1] = viability loss in pontine glioma line – cell-based, SU-DIPG-XIII, MIPE4.0, CellTiter-Glo, qHTS, dose response (AID 1347061; cut-off not given, nearly all actives have AC50 up to about 37 µM;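 also: cells exposed to compound for 48 hours before readout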); conditions: CellTiter-Glo ATP luminescence
[2] = viability loss in pontine glioma line – cell-based, JHH-DIPG-1, MIPE4.0, CellTiter-Glo, qHTS, dose response (AID 1347062; cut-off not given, nearly all actives have AC50 up to about 27 µM); conditions: JHH-DIPG-1 viability, CellTiter-Glo ATP luminescence
[3] = viability loss in pontine glioma line – cell-based, SU-DIPG-XXV, MIPE5.0, CellTiter-Glo, qHTS, dose response (AID 1347065; cut-off not given, nearly all actives have AC50 up to about 26 µM;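 also: cells exposed to compound for 48 hours before ATP readout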); conditions: CellTiter-Glo ATP luminescence
[4] = JHH-DIPG-1 glioma cell viability, MIPE5.0 library, CellTiter-Glo luminescence, qHTS (AID 1347067; cut-off not given, nearly all actives have AC50 up to about 26 µM;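 also: cells exposed to compound for 48 hours before readout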); conditions: JHH-DIPG-1 glioma viability, CellTiter-Glo ATP luminescence
[5] = growth inhibition of DIPG cells – cell-based, MIPE5.0 library, qHTS (AID 1347068; cut-off not given, nearly all actives have IC50 up to about 30 µM); conditions: SU-DIPG-XXV viability
[6] = viability loss with induced miR-34 in A549 – imaging, A549 dox-inducible miR-34, nuclei and caspase counts, primary screen (AID 1347080;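 active = compounds whose cell count with miR-34 switched on is under 0.7 times the count with it off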); conditions: A549 miR-34 inducible, Hoechst nuclei count, 48 h
[7] = compounds altering HSF1 focus formation in cells – imaging, Selleck Cancer Library (AID 1347162; in the data active = plate-normalised HSF1 focus index below about 0.46); conditions: human cells, HSF1 nuclear foci imaging, at 10 µM; SSMD: measured here: HSF1 foci SSMD mean; cell count: measured here: cell number; plate-normalised HSF1 focus index: stronger effect = lower value
[8] = MELAS cybrid and Rieske KO viability enhancers – cell-based, MELAS cybrids, Rieske KO mouse fibroblasts, CellTiter-Glo, primary screen (AID 1508586;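 active = mean z-score across replicates of 1.96 or higher in either the MELAS or the Rieske mutant cell line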;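 also: z relative to plate mean and SD of compound and empty wells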); conditions: low glucose
[9] = drug combination growth inhibition, ovarian cancer – cell-based, oncology-focused library, rucaparib conditional, profiling panel (AID 1508598); conditions: patient-derived ovarian cancer cells, CellTiter-Glo viability, 144 h, stronger effect = lower value
[10] = growth inhibition of DIPG cells – cell-based, MIPE4.0 library, CellTiter-Glo luminescence, qHTS (AID 1347066; cut-off not given, nearly all actives have AC50 up to about 30 µM;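 also: cells exposed to compound for 48 hours before readout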); conditions: SU-DIPG-VI viability, CellTiter-Glo ATP luminescence
[11] = viability loss in pontine glioma line – cell-based, SU-DIPG-IV, MIPE4.0, CellTiter-Glo, qHTS, dose response (AID 1347063; cut-off not given, nearly all actives have AC50 up to about 30 µM;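 also: compound exposure lasted 48 hours before the viability readout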); conditions: CellTiter-Glo ATP luminescence
[12] = viability loss in pontine glioma line – cell-based, SU-DIPG-XIII, MIPE5.0, CellTiter-Glo, qHTS, dose response (AID 1347064; cut-off not given, nearly all actives have AC50 up to about 23 µM); conditions: CellTiter-Glo ATP luminescence
[13] = stronger effect = lower value, cell number ratio, induced over uninduced
[14] = measured here: relative caspase fold change +Dox/-Dox
[15] = measured here: total cells with miR-34 induction, stronger effect = lower value
[16] = measured here: total cells without miR-34 induction
[17] = MELAS cybrid survival, CellTiter-Glo 48 h, stronger effect = higher value
[18] = Rieske KO mouse fibroblast survival, CellTiter-Glo 72 h
[19] = at 0.000305 µM, OCI-C5x cells, with rucaparib 10 µM, 100% = cells with rucaparib alone
[20] = at 0.000305 µM, OCI-C5x cells, without rucaparib
[21] = at 0.000305 µM, OCI-P5x cells, with rucaparib 20 µM, 100% = cells with rucaparib alone
[22] = at 0.000305 µM, OCI-P5x cells, without rucaparib
[23] = at 0.00122 µM, OCI-C5x cells, with rucaparib 10 µM, 100% = cells with rucaparib alone
[24] = at 0.00122 µM, OCI-C5x cells, without rucaparib
[25] = at 0.00122 µM, OCI-P5x cells, with rucaparib 20 µM, 100% = cells with rucaparib alone
[26] = at 0.00122 µM, OCI-P5x cells, without rucaparib
[27] = at 0.00488 µM, OCI-C5x cells, with rucaparib 10 µM, 100% = cells with rucaparib alone
[28] = at 0.00488 µM, OCI-C5x cells, without rucaparib
[29] = at 0.00488 µM, OCI-P5x cells, with rucaparib 20 µM, 100% = cells with rucaparib alone
[30] = at 0.00488 µM, OCI-P5x cells, without rucaparib
[31] = at 0.0195 µM, OCI-C5x cells, with rucaparib 10 µM, 100% = cells with rucaparib alone
[32] = at 0.0195 µM, OCI-C5x cells, without rucaparib
[33] = at 0.0195 µM, OCI-P5x cells, with rucaparib 20 µM, 100% = cells with rucaparib alone
[34] = at 0.0195 µM, OCI-P5x cells, without rucaparib
[35] = at 0.0781 µM, OCI-C5x cells, with rucaparib 10 µM, 100% = cells with rucaparib alone
[36] = at 0.0781 µM, OCI-C5x cells, without rucaparib
[37] = at 0.0781 µM, OCI-P5x cells, with rucaparib 20 µM, 100% = cells with rucaparib alone
[38] = at 0.0781 µM, OCI-P5x cells, without rucaparib
[39] = at 0.313 µM, OCI-C5x cells, with rucaparib 10 µM, 100% = cells with rucaparib alone
[40] = at 0.313 µM, OCI-C5x cells, without rucaparib
[41] = at 0.313 µM, OCI-P5x cells, with rucaparib 20 µM, 100% = cells with rucaparib alone
[42] = at 0.313 µM, OCI-P5x cells, without rucaparib
[43] = at 1.25 µM, OCI-C5x cells, with rucaparib 10 µM, 100% = cells with rucaparib alone
[44] = at 1.25 µM, OCI-C5x cells, without rucaparib
[45] = at 1.25 µM, OCI-P5x cells, with rucaparib 20 µM, 100% = cells with rucaparib alone
[46] = at 1.25 µM, OCI-P5x cells, without rucaparib
[47] = at 5 µM, OCI-C5x cells, with rucaparib 10 µM, 100% = cells with rucaparib alone
[48] = at 5 µM, OCI-C5x cells, without rucaparib
[49] = at 5 µM, OCI-P5x cells, with rucaparib 20 µM, 100% = cells with rucaparib alone
[50] = at 5 µM, OCI-P5x cells, without rucaparib

## Cn1cc(-c2ccc3nnc(C(F)(F)c4ccc5ncccc5c4)n3n2)cn1
[1]
  outcome: inactive
[2]
  outcome: inactive
[3]
  outcome: inactive
[4]
  outcome: inactive
[5]
  outcome: inactive
[6]; [13]
  fold change: 0.861 (inactive)
[6]; [14]
  fold change: 0.881
[6]; [15]
  cell count: 6960
[6]; [16]
  cell count: 8080
[7]
  SSMD: 2.73
  cell count: 6920
  plate-normalised HSF1 focus index: 1.14 (inactive)
[8]; [17]
  z-score: -0.414 (inactive)
[8]; [18]
  z-score: 0.567
[9]; [19]
  viability: 113% (inactive)
[9]; [20]
  viability: 90.8% (active)
[9]; [21]
  viability: 102% (inactive)
[9]; [22]
  viability: 89.6% (active)
[9]; [23]
  viability: 123% (inactive)
[9]; [24]
  viability: 106% (inactive)
[9]; [25]
  viability: 104% (inactive)
[9]; [26]
  viability: 98.1% (active)
[9]; [27]
  viability: 118% (inactive)
[9]; [28]
  viability: 109% (inactive)
[9]; [29]
  viability: 107% (inactive)
[9]; [30]
  viability: 101% (inactive)
[9]; [31]
  viability: 116% (inactive)
[9]; [32]
  viability: 114% (inactive)
[9]; [33]
  viability: 106% (inactive)
[9]; [34]
  viability: 98.3% (active)
[9]; [35]
  viability: 110% (inactive)
[9]; [36]
  viability: 110% (inactive)
[9]; [37]
  viability: 104% (inactive)
[9]; [38]
  viability: 102% (inactive)
[9]; [39]
  viability: 120% (inactive)
[9]; [40]
  viability: 112% (inactive)
[9]; [41]
  viability: 105% (inactive)
[9]; [42]
  viability: 95.6% (active)
[9]; [43]
  viability: 133% (inactive)
[9]; [44]
  viability: 123% (inactive)
[9]; [45]
  viability: 107% (inactive)
[9]; [46]
  viability: 104% (inactive)
[9]; [47]
  viability: 130% (inactive)
[9]; [48]
  viability: 137% (inactive)
[9]; [49]
  viability: 97% (active)
[9]; [50]
  viability: 104% (inactive)

## CC(C)(C)C(=O)Oc1ccc2c(c1)nc(NC(=O)c1cccc([N+](=O)[O-])c1)n2CCCO
[1]
  outcome: inactive
[2]
  outcome: inactive
[10]
  outcome: inactive
[4]
  outcome: inactive
[5]
  outcome: inactive

## CN(C)N=Nc1nc[nH]c1C(N)=O
[1]
  outcome: inactive
[11]
  outcome: inactive
[12]
  outcome: inactive
[4]
  outcome: inactive
[6]; [13]
  fold change: 0.887 (inactive) and 0.898 (inactive)
[6]; [14]
  fold change: 1.47 and 1.18
[6]; [15]
  cell count: 9080 and 7660
[6]; [16]
  cell count: 10200 and 8520
[8]; [17]
  z-score: -0.353 (inactive) and -0.0151 (inactive)
[8]; [18]
  z-score: 0.329 and 0.212
[9]; [19]
  viability: 107% (inactive)
[9]; [20]
  viability: 101% (inactive)
[9]; [21]
  viability: 107% (inactive)
[9]; [22]
  viability: 108% (inactive)
[9]; [23]
  viability: 106% (inactive)
[9]; [24]
  viability: 108% (inactive)
[9]; [25]
  viability: 109% (inactive)
[9]; [26]
  viability: 108% (inactive)
[9]; [27]
  viability: 111% (inactive)
[9]; [28]
  viability: 107% (inactive)
[9]; [29]
  viability: 106% (inactive)
[9]; [30]
  viability: 104% (inactive)
[9]; [31]
  viability: 105% (inactive)
[9]; [32]
  viability: 105% (inactive)
[9]; [33]
  viability: 103% (inactive)
[9]; [34]
  viability: 112% (inactive)
[9]; [35]
  viability: 111% (inactive)
[9]; [36]
  viability: 109% (inactive)
[9]; [37]
  viability: 105% (inactive)
[9]; [38]
  viability: 110% (inactive)
[9]; [39]
  viability: 112% (inactive)
[9]; [40]
  viability: 109% (inactive)
[9]; [41]
  viability: 105% (inactive)
[9]; [42]
  viability: 110% (inactive)
[9]; [43]
  viability: 116% (inactive)
[9]; [44]
  viability: 120% (inactive)
[9]; [45]
  viability: 104% (inactive)
[9]; [46]
  viability: 111% (inactive)
[9]; [47]
  viability: 201% (inactive)
[9]; [48]
  viability: 164% (inactive)
[9]; [49]
  viability: 99.7% (active)
[9]; [50]
  viability: 113% (inactive)
